Legend:
Test in all cases: log2 ratio of Biotin-Ahx-Ub-VS probe labelling (fragment/DMSO); higher = less target engagement (more negative = stronger competition), active = hit call of the paper (q ≤ 0.05, log2 ratio ≤ -1)
Details in all cases: compound concentration: 200 uM; treatment time: 3 h
USP9X = USP9X (UniProt Q93008)
In short: (§1)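 HEK293T lysate (495 µg per sample, in Tris/CHAPS/IGEPAL buffer with protease inhibitors) was exposed in triplicate for 3 h to fragment at 200 µM or to vehicle, then to Biotin-Ahx-Ub-VS at 0.5 µM final for 1 h. Labelled DUBs were enriched on NeutrAvidin, digested with LysC and trypsin, and analysed by diaPASEF LC-MS/MS. Spectronaut label-free quantities were normalised to the global median, and values are average log2 ratios of fragment over vehicle from an unpaired t-test. Only proteins with ≥2 unique peptides were used.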

UniProt O00487 = molecular target: UniProt O00487
In short: as §1

UniProt O00507 = molecular target: UniProt O00507
In short: as §1

UniProt P51784 = molecular target: UniProt P51784
In short: as §1

UniProt Q5T2D3 = molecular target: T1, UniProt Q5T2D3
T1 sequence (whole entry): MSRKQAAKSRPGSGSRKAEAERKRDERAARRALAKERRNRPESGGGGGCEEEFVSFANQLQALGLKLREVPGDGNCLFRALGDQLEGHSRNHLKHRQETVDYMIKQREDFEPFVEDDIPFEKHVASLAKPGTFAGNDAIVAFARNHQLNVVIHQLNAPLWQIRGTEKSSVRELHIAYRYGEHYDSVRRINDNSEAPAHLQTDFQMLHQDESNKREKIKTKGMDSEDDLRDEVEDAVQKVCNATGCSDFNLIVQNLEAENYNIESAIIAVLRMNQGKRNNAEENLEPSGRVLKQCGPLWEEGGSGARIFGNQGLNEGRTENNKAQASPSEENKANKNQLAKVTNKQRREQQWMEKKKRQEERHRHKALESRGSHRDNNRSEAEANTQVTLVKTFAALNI
In short: as §1

UniProt Q8TE49 = molecular target: T2, UniProt Q8TE49
T2 sequence (whole entry): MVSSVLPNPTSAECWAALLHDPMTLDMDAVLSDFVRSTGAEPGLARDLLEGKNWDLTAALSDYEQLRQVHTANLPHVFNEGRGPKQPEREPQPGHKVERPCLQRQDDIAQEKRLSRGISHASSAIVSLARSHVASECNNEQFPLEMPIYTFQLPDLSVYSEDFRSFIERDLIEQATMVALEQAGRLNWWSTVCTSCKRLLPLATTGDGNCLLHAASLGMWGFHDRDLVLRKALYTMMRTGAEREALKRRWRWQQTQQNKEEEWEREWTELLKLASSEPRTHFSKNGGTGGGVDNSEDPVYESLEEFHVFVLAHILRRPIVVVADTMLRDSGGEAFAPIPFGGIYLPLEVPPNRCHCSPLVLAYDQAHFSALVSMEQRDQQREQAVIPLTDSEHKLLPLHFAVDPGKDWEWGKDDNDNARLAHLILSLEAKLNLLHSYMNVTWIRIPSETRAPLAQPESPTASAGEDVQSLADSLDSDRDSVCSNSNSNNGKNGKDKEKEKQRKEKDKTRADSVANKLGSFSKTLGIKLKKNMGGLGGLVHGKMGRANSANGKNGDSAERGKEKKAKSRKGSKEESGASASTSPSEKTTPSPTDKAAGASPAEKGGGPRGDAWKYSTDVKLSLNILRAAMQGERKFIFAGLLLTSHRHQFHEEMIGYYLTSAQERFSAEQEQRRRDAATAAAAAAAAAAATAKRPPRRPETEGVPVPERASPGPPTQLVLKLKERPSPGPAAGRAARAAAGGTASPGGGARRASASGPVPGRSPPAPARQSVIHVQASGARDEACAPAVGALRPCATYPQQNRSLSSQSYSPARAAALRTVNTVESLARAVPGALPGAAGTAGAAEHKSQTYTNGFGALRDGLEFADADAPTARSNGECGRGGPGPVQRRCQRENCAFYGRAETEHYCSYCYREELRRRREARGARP
In short: as §1

UniProt Q9P2H5 = molecular target: T3, UniProt Q9P2H5
T3 sequence (whole entry): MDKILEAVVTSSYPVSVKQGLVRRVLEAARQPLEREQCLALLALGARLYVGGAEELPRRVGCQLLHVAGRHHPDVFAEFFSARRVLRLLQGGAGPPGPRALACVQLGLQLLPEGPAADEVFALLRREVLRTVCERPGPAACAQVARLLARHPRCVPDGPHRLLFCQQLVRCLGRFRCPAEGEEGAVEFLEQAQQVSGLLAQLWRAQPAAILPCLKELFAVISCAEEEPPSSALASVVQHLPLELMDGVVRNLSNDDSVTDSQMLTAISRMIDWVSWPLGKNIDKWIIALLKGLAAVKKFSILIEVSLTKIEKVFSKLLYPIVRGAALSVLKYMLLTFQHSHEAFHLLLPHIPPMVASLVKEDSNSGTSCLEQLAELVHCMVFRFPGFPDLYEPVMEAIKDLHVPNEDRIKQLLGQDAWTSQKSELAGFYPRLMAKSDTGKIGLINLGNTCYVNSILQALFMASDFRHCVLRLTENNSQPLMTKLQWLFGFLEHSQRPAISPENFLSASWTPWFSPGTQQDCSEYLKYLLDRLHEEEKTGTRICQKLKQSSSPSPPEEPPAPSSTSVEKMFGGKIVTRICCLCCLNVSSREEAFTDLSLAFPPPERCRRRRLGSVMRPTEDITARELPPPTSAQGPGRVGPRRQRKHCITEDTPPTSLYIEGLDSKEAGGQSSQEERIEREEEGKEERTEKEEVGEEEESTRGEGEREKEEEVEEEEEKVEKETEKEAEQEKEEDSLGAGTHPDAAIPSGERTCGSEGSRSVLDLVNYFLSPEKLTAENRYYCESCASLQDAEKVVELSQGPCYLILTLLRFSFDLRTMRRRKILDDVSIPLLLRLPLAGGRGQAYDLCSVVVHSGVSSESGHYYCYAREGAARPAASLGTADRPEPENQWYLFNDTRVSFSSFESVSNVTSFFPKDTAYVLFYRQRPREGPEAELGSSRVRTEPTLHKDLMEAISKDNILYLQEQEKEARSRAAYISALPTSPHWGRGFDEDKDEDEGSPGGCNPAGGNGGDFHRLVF
In short: as §1

UniProt Q9UGI0 = molecular target: T4, UniProt Q9UGI0
T4 sequence (whole entry): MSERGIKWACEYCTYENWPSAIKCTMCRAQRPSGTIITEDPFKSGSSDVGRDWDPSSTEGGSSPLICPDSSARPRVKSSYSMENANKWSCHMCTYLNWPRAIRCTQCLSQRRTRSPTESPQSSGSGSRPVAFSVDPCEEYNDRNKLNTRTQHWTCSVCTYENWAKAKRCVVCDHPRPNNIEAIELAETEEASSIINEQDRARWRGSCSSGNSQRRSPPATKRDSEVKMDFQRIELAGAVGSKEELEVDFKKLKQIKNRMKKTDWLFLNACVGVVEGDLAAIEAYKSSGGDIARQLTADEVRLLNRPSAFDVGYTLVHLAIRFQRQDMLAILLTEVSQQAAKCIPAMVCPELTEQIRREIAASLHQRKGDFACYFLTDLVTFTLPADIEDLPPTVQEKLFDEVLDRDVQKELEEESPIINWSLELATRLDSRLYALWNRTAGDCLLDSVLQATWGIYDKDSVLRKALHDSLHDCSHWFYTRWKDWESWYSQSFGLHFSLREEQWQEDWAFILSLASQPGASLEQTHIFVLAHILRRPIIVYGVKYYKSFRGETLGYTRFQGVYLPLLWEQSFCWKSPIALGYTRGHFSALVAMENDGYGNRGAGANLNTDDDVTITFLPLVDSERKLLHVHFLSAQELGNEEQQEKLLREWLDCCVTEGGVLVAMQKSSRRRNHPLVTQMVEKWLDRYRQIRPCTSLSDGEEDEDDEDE
In short: as §1

YOD1 = molecular target: T5, YOD1 (UniProt Q5VVQ6)
T5 sequence (whole entry): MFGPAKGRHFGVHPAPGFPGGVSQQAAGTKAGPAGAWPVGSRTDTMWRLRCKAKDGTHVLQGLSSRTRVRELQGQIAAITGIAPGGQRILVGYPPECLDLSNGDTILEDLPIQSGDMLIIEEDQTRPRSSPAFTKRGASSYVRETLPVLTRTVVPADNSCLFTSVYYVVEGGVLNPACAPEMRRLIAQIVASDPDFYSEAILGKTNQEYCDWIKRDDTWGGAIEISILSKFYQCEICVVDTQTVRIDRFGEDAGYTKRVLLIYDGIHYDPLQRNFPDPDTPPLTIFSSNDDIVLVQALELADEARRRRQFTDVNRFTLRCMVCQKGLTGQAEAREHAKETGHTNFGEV
In short: as §1

Measured: log2 ratio of Biotin-Ahx-Ub-VS probe labelling

Sequence of UniProt P51784 (P51784 whole entry): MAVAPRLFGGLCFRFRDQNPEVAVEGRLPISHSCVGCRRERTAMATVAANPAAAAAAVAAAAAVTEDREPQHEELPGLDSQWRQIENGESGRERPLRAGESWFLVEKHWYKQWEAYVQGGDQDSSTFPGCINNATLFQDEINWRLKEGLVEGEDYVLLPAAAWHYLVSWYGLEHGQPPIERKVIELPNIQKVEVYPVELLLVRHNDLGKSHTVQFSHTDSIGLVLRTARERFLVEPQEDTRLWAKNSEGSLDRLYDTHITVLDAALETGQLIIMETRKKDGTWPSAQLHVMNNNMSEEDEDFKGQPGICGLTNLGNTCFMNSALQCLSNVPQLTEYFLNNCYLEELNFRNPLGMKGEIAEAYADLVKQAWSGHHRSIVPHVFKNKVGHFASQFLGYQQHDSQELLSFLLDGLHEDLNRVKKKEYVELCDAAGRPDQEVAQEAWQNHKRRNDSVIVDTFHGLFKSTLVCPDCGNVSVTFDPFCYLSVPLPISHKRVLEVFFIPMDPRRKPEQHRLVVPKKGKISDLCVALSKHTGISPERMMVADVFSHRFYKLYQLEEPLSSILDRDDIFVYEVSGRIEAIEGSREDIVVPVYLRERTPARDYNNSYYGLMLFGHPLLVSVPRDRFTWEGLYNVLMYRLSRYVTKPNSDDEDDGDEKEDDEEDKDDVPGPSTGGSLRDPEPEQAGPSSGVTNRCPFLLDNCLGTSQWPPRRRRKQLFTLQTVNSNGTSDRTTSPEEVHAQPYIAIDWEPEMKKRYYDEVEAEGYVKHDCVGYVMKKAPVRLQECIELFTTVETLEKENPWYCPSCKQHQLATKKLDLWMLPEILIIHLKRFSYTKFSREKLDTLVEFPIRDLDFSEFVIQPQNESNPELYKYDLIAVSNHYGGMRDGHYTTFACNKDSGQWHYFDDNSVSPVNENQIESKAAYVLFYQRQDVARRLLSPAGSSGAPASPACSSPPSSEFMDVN
Sequence of UniProt O00487 (O00487 whole entry): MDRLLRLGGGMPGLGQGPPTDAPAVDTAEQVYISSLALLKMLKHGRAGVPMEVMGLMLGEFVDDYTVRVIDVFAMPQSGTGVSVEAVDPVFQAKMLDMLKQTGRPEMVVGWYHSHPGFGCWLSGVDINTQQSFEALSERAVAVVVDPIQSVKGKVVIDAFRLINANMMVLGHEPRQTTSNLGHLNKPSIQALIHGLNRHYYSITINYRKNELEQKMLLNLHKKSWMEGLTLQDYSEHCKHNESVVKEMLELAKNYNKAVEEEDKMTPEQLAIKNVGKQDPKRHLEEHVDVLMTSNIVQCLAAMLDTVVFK
Sequence of USP9X (Q93008 whole entry, the tested form may be a part): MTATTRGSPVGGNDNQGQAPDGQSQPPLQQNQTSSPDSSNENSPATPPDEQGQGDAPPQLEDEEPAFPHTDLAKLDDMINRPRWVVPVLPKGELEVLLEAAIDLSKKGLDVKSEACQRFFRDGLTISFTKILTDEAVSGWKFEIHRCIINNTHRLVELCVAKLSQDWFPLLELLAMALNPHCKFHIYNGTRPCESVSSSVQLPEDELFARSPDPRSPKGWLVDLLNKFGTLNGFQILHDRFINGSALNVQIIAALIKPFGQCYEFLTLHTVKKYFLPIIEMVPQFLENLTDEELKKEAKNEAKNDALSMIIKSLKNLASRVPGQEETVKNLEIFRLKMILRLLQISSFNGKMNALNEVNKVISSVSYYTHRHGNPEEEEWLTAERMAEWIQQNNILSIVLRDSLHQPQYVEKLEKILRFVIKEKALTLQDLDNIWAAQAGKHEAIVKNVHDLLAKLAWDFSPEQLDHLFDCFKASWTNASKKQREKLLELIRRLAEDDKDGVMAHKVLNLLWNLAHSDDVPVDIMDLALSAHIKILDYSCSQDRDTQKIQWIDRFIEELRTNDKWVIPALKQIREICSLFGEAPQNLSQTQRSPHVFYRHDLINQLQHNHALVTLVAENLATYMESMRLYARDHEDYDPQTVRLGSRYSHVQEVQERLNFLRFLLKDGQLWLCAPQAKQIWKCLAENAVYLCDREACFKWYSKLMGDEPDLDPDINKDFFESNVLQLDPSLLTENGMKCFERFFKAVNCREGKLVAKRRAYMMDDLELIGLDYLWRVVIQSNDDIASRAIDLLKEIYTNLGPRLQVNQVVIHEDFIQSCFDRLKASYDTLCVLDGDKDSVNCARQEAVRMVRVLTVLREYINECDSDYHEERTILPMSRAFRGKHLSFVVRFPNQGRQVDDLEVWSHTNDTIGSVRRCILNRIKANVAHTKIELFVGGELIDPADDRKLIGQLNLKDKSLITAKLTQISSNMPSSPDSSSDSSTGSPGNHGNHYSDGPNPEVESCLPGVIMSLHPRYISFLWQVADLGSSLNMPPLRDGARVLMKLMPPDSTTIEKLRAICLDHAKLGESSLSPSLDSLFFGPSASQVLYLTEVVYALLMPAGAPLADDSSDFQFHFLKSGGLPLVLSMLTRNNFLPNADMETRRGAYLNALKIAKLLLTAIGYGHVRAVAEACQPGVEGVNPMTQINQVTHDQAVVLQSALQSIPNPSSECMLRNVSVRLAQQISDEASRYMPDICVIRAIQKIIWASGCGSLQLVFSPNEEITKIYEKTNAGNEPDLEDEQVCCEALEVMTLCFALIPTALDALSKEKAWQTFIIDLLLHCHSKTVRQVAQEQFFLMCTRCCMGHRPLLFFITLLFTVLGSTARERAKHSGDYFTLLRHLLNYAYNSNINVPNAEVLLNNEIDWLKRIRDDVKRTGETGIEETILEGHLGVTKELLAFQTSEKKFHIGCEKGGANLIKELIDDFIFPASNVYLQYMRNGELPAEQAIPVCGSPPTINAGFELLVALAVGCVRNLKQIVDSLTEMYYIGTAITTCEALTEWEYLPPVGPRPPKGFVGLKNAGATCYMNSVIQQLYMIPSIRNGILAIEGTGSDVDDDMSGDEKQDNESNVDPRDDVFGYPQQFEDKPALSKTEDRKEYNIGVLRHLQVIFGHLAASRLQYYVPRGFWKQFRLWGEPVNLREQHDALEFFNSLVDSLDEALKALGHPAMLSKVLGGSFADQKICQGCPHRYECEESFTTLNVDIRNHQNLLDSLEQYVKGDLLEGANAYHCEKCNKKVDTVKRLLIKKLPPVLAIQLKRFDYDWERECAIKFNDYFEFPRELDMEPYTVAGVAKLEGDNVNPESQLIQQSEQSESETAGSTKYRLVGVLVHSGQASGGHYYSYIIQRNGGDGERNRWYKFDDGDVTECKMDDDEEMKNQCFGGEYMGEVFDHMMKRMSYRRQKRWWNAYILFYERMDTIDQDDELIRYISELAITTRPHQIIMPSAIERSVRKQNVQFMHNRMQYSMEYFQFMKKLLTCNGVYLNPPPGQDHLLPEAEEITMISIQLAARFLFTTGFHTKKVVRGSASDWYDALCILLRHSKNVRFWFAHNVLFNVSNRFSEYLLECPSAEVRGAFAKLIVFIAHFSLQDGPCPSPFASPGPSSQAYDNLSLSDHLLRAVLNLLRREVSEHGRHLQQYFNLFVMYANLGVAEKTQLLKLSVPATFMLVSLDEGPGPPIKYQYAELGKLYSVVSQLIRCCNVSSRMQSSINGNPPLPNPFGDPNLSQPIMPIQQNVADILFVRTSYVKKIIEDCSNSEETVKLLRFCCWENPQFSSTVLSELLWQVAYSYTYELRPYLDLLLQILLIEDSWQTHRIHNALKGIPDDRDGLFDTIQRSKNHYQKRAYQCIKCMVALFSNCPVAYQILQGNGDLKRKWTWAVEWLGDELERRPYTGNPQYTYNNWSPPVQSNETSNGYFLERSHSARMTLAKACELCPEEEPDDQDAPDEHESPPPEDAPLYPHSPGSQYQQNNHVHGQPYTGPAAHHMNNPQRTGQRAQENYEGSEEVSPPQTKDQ

NC(=O)C(Cc1ccccc1)NC(=O)CCl (centres undefined)
inactive: USP9X -0.099 | UniProt O00487 -0.162 | UniProt O00507 0.191 | UniProt P51784 -0.0194 | UniProt Q5T2D3 -0.105 | UniProt Q8TE49 -0.102 | UniProt Q9P2H5 -0.193 | UniProt Q9UGI0 -0.398 | YOD1 0.0228
